Screening results as filed in PubChem.
Sampled rows, rich in hits. Any-hit rate of the full collection: about 3.4%.
HGIII-sPLA2 inh: Inhibits HGIII-sPLA2 liposome hydrolysis, primary screen; QFRET BODIPY PC-A2 liposome hydrolysis, fluorescence; inhibition, % at 12.2 µM; actives 0.56% (n = 370,000);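 active = inhibition above mean plus 3 SD of compounds lying within the high and low control bounds, cut at about 19% in these data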
ADAM10 inh: inhibits human ADAM10; recombinant ADAM10, EDANS/DABCYL FRET peptide cleavage, 3 h; inhibition, % at 7 µM; actives 0.62% (n = 370,000); AID 720582;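 active = inhibition above a per-campaign cutoff equal to the mean of compounds falling between control-based bounds plus 3 SD, cut at about 20% in these data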
proKLK7 act: proKLK7 (human) activation, primary screen. activation, % at 7 µM. actives 0.9% (n = 370,000). purified proKLK7, EDANS-DABCYL substrate fluorescence; 100% is mature enzyme control, 0% vehicle;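 active = activation above the mean of all tested compounds plus 3 SD, computed per campaign excluding outliers beyond control limits, cut at about 13% in these data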
PLC-beta3 inh: inhibitors of human phospholipase C beta3. inhibition, % at 12.2 µM. AID 720704. actives 0.18% (n = 370,000). Q01970. Purified PLC-beta3, fluorogenic substrate, fluorescence
Target sequence (Q01970 whole entry, looked up): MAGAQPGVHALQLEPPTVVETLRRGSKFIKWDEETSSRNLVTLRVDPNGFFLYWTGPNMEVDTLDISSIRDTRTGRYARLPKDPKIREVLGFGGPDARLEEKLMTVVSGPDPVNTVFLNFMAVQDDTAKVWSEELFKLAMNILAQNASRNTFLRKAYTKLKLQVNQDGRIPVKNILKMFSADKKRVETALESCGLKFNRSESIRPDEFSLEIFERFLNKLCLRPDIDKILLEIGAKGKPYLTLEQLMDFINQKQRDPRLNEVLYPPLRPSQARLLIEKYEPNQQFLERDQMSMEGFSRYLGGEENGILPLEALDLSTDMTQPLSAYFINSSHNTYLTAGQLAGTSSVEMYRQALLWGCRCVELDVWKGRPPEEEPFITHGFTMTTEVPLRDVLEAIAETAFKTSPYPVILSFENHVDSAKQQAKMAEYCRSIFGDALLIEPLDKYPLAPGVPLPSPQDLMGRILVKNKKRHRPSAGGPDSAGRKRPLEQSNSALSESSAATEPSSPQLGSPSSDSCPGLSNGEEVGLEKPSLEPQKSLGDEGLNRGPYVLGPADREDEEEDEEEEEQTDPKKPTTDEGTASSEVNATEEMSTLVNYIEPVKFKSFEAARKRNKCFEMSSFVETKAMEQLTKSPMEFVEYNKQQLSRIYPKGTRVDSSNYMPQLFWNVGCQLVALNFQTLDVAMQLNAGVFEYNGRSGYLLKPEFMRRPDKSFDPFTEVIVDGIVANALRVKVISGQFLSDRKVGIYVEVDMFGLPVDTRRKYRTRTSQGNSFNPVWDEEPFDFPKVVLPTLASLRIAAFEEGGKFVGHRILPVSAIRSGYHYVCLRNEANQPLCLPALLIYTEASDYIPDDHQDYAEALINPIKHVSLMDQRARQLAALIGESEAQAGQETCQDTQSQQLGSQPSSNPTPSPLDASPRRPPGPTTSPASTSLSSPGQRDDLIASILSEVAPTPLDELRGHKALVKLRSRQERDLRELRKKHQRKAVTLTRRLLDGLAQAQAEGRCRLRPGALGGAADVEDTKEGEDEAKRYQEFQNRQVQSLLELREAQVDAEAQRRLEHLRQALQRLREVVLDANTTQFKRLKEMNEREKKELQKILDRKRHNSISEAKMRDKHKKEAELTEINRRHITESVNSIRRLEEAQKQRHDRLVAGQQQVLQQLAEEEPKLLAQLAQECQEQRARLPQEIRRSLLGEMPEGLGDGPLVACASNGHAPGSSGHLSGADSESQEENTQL
PLCg1 inh: inhibitors of human phospholipase C gamma1; P19174; purified PLC-gamma1, fluorogenic substrate, fluorescence; inhibition, % at 12.2 µM; actives 0.84% (n = 370,000); AID 720700; in the data active = inhibition above about 9.5%
ADAM17 inh: inhibitors of human ADAM17; P78536; recombinant ADAM17, EDANS/DABCYL FRET peptide cleavage; inhibition, % at 6.95 µM; actives 0.83% (n = 370,000); AID 720648;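 active = inhibition above the mean of compounds lying between control limits plus 3 SD, set per campaign, cut at about 8.5% in these data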
ADAM10 ctr: ADAM10 inhibition, counter-screen for ADAM17 exosite hits | shares compounds with ADAM17 inh | recombinant ADAM10, EDANS/DABCYL FRET peptide cleavage, 3 h | inhibition, % at 6.95 µM | actives 47% (n = 2,900) | AID 743256;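 active = mean inhibition over the triplicate runs exceeds the activity threshold set in the earlier primary screen, cut at about 20% in these data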
ADAM17 confirm: human ADAM17 inhibition, confirmation; recombinant ADAM17, EDANS/DABCYL QFRET peptide cleavage; actives 65% (n = 2,900); inhibition, % at 6.95 µM; shares compounds with ADAM17 inh;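 active = mean inhibition across replicates above the hit cutoff set in the primary screen, cut at about 8.5% in these data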
PLCg1 ctr: counter-screen for PLC-beta3 inhibitors: inhibitors of human PLC-gamma1. shares compounds with PLCg1 inh. AID 743258. actives 3.1% (n = 3,300). purified PLC-gamma1, fluorogenic substrate, fluorescence. inhibition, % at 12.3 µM; in the data active = inhibition above about 9.5%
PLCbeta3 conf: human PLC-beta3 inhibition, confirmation; shares compounds with PLCg1 inh; purified PLC-beta3, fluorogenic substrate fluorescence; inhibition, % at 12.3 µM; actives 1% (n = 3,300)
Numbers stand for hits; . = inactive; / = not tested or not shown. Cut-off read from the data, not from the text of the source, unless noted: active = inhibition above about 11%; inactive = the rest.

SMILES	HGIII-sPLA2 inh	ADAM10 inh	proKLK7 act	PLC-beta3 inh	PLCg1 inh	ADAM17 inh	ADAM10 ctr	ADAM17 confirm	PLCg1 ctr	PLCbeta3 conf
O=C(NCc1ccccn1)C(=O)NCC1OCCCN1S(=O)(=O)c1cc(F)ccc1F (stereo unspecified)	.	.	.	.	.	.	/	/	/	/
O=C(CNC(=O)c1ccc(Br)o1)NC12CC3CC(CC(C3)C1)C2	.	.	.	.	9.9	.	/	/	.	.
C=CCn1cccc(C(=O)Nc2ccc(Cl)cc2)c1=O	.	.	.	.	.	.	/	/	/	/
Cc1ccc(N2CCN(C(=O)C3CCC(=O)N(Cc4ccc(Cl)cc4)C3)CC2)c(C)c1 (stereo unspecified)	.	.	.	.	.	8.8	.	.	/	/
Cc1cc(C)cc(N(CC(=O)NC2CCCC2)S(=O)(=O)c2c(C)[nH]c(=O)[nH]c2=O)c1	.	.	.	.	10.6	.	/	/	.	.
CCNC(=S)Nc1cc(-c2ccc(Cl)cc2)[nH]n1	.	.	.	.	.	.	/	/	/	/
O=C(c1cccc(S(=O)(=O)N2CCN(c3ccc(F)cc3)CC2)c1)N1CCCC(C(F)(F)F)C1 (stereo unspecified)	.	.	.	.	10	.	/	/	14	.
C=C1CC2(CC(c3ccccc3)OC(c3ccccc3)C2)OC1=O (stereo unspecified)	.	.	.	.	12.7	9.6	.	.	.	.
CCN(CC)S(=O)(=O)c1ccc(N=Nc2c(C)[nH]n(C(N)=S)c2=O)cc1	.	.	.	.	10.5	12.0	.	.	.	.
Cc1ccc2nc3n(c(=O)c2c1)CCCCC3	.	.	.	.	11	.	/	/	.	.
CCOC(=O)C(=O)NNc1ccc(Cl)cc1	.	.	.	.	.	.	/	/	/	/
CC(=O)Nc1ccc(Nc2nc(Cl)nc(Nc3ccc(NC(C)=O)cc3)n2)cc1	.	.	.	.	.	.	/	/	/	/
C/C=C/C(=O)OCC(=O)Nc1ccc(SC(F)F)cc1	.	.	.	.	.	.	/	/	/	/
O=C1CC(c2ccccc2)Sc2ccccc2N1 (stereo unspecified)	.	.	.	.	10	.	/	/	.	.
Cc1[nH]ccc(=O)c1Oc1ncc(C(F)(F)F)cc1Cl	.	.	.	.	.	.	/	/	/	/
COc1ccc(Cc2nnc(SCC(=O)Nc3ccc(C)cc3)n(N)c2=O)cc1	.	.	.	.	10.0	9.8	.	.	.	.
COc1ccc(C(=O)N2CCCc3ccccc32)cc1Br	.	.	.	.	.	.	/	/	/	/
CCN(CC)C(=O)C1=C(C)N(Cc2ccc(F)cc2)C(=O)C(CC(=O)NC2CCCCC2)C1 (stereo unspecified)	.	.	.	.	.	.	/	/	/	/
CC(C)C[C@@H](CN1CCCC1CN1C(=S)NC[C@@H]1Cc1ccccc1)N1C[C@H](Cc2ccccc2)N(CCc2ccccc2)C1=S (stereo partly specified)	.	.	.	.	.	.	/	/	/	/
CCN(CC)C(=O)c1nc[nH]c1C(=O)N(CC)CC	.	.	.	.	13.7	9.2	.	.	.	.
Cc1ccc(NC2(C#N)CCCC2)cc1	.	.	.	.	.	.	/	/	/	/
CCOC(=O)N1CCN(C(=O)c2ccc(N(Cc3ccc(C)cc3)S(C)(=O)=O)cc2)CC1	.	.	.	.	11.7	9.0	.	.	.	.
CC(C)C(NS(=O)(=O)c1ccc2c(c1)C(C)(C)C(=O)N2C)C(=O)NCc1ccccc1Cl (stereo unspecified)	.	.	.	.	.	.	/	/	/	/
CCN1CCN(CC(=O)c2ccc(OC)cc2)CC1	.	.	.	.	.	.	/	/	/	/
CCOC(=O)N1CCN(C(=O)CN(c2ccc(OC)cc2)S(C)(=O)=O)CC1	.	.	.	11.2	.	.	/	/	.	.
SMILES	HGIII-sPLA2 inh	ADAM10 inh	proKLK7 act	PLC-beta3 inh	PLCg1 inh	ADAM17 inh	ADAM10 ctr	ADAM17 confirm	PLCg1 ctr	PLCbeta3 conf
Cc1cccc(C(C#N)c2nc3ccccc3nc2C(F)(F)F)c1 (stereo unspecified)	.	.	.	.	9.8	8.7	.	.	.	.
CC(C)(C)OC(=O)CNC(=O)c1[nH]cnc1C(=O)Nc1ccc(CNC(=O)OC(C)(C)C)cc1	.	.	.	12.6	.	11.8	29.7	16.1	.	.
COCC(C)n1c(SCc2nc(N)nc(Nc3ccccc3C)n2)nc2ccccc2c1=O (stereo unspecified)	.	.	.	.	11	.	/	/	.	.
Nc1[nH]c(C(=O)c2ccc(Cl)cc2)c(-c2ccc(Br)cc2)c1C(=O)NCc1ccc(Cl)cc1Cl	.	.	.	.	.	.	/	/	/	/
CCOC(=O)N1CCN(C(=O)C(=O)Nc2ccc3nc4n(c(=O)c3c2)CCCCC4)CC1	.	.	.	.	.	.	/	/	/	/
Cc1ccc(NC(=O)c2ccccc2)cc1C	.	.	.	.	.	.	/	/	/	/
Cn1c(=O)c(-c2ccccc2[N+](=O)[O-])c(Cl)c2ccccc21	.	.	.	.	.	.	/	/	/	/
O=C(O)CNC(=O)C1(NC(=O)OCc2ccccc2)CCCC1	.	.	.	17.4	.	8.7	.	.	.	.
COc1ccc(C2C(C#N)=C(N)Nc3onc(C(C)(C)C)c32)c(OC)c1 (stereo unspecified)	.	.	.	10.9	.	8.7	.	.	.	.
CC(=O)Nc1ccc(-c2ccnc3c2CC(C)(C(=O)NCCc2ccccc2)O3)cc1 (stereo unspecified)	.	.	.	.	13.7	9.5	.	.	.	.
CCOc1ccc2nc(SCC(=O)NCc3ccc(S(N)(=O)=O)cc3)sc2c1	.	.	.	.	.	.	/	/	/	/
COc1ccc(Cl)cc1NC(=O)c1nnn(CC(=O)Nc2ccc(C)c(C)c2)c1N	.	.	.	.	9.7	11.0	.	.	.	.
COc1cc(NC(=O)Nc2cccc3cccnc23)cc(OC)c1OC	.	.	.	.	15.4	13.2	.	.	.	.
O=C(O)CCCN1C(=O)C2C3CCC(C3)C2C1=O (stereo unspecified)	.	.	.	.	11.6	9.1	.	.	.	.
